This is an account of results in PubChem BioAssay (EPA / NIEHS).

Inconclusive results are not listed. Calls of active or inactive are those of the source. The calls were made as follows, unless noted: active = hit-call score of the fitted dose curve at least 0.9, where 1 is the maximum; inactive = score below 0.9.

For orientation: AC50 means the concentration giving half of the maximal activity seen.

The nature of assay [1]: CCTE_Mundy_HCI_Cortical_NOG_NeuronCount: CCTE's Neurite Outgrowth Assay in rat cortical cells for Neuron Count, Mundy Lab (AID 2284236; active = hit-call score of the fitted dose curve at least 0.9, where 1 is the maximum;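 also: neurons counted by imaging betaIII-tubulin and Hoechst stained cortical cells; cells exposed to compound for about 48 hours before fixation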). A digest of the protocol:
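Read-out: neuron number by high-content imaging of betaIII-tubulin (Alexa Fluor-488) and Hoechst-labelled rat primary cortical cells.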

A short description of assay [2]: CCTE_Mundy_HCI_Cortical_NOG_BPCount: CCTE's Neurite Outgrowth Assay in rat cortical cells for Branch Point Count, Mundy Lab (AID 2284237).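 As to AC50: branch points counted about two days after chemical exposure.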 A digest of the protocol:
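Measured 50.33 h after dosing, this morphology endpoint uses rat primary cortical cultures labelled for betaIII-tubulin. Branch points are quantified by high-content imaging, with DMSO as negative control and baseline.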

A short description of assay [3]: CCTE_Mundy_HCI_hNP1_Casp3_7: CCTE's Caspase-Glo 3/7 Assay in human neuroprogenitor cells for Apoptosis, Mundy Lab (AID 2284240). A digest of the protocol: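 Neuroepithelial-lineage stem cells from WA09 embryonic cells were treated with chemicals after 40–44 h of culture. Twenty-four hours later, caspase-3/7 activation was detected luminescently after a 30 min room-temperature reagent step, with DMSO as baseline.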

Assay [4] is described as follows: CCTE_Mundy_HCI_hNP1_CellTiter: CCTE's Cell Titer-Glo 2 Assay in human neuroprogenitor cells for Viability, Mundy Lab (AID 2284241; active = hit-call score of the fitted dose curve at least 0.9, where 1 is the maximum;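 as to AC50: a hit is a drop in ATP luminescence versus DMSO meaning reduced viability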). A digest of the protocol:
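Measures ATP content in human neural progenitors derived from WA09 embryonic cells. Read-out at 26.5 hours after dosing, with DMSO serving as the negative control and baseline.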

Assay [5] can be described thus: TAMU_HCS_1.5hr_SingleDonor1434_Cytotoxicity: Cytotoxicity Assessment using High-content Screening (HCS) Fluorescent Imaging for the Texas A&M University (TAMU) 1.5-hr Human Induced Pluripotent Stem Cell (iPSC)-derived Cardiotoxicity Assay (AID 2284234; active = hit-call score of the fitted dose curve at least 0.9, where 1 is the maximum). A digest of the protocol:
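Human iPSC-derived cardiomyocytes dosed at 0.2, 1, 10, 100 uM final (0.5% DMSO) for 90 min at 37 C. Hoechst 33342-stained nuclei counted by 10x high-content imaging; POD is EC10, a 10% drop in total cell count versus DMSO.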

Assay [6] is described as follows: TAMU_PeakParms_SingleDonor1434_QT: Texas A&M University (TAMU) 1.5-hr Human Induced Pluripotent Stem Cell (iPSC)-derived Cardiomyocytes Calcium (Ca+2) Flux Assay for Cardiotoxicity: QT (decay-rise ratio) (AID 2284235; active = hit-call score of the fitted dose curve at least 0.9, where 1 is the maximum). A digest of the protocol: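 iPSC-derived cardiomyocytes (single donor 1434) dosed at 0.2, 1, 10, 100 uM final in 0.5% DMSO, 90 min at 37C. Ca2+ flux fluorescence decay/rise ratio; EC05 (5% increase versus DMSO) as POD, excluding beat-arrest and severe-notch data.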

Read-out in assay [7]: Collagen I, COL1A1 (gene 1277)
Description: BSK_MyoF_CollagenI: BioMAP Diversity Plus: MyoF Assay for Collagen I Biomarker Activity (AID 2284238). The note with it: primary human lung fibroblasts. A digest of the protocol:
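Collagen I levels measured by ELISA on human lung fibroblast cultures 24 h post-dosing, with curve fitting in the positive direction relative to DMSO; SRB staining of parallel wells marked cytotoxicity.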

Read-out in assay [8]: Collagen III, COL3A1 (gene 1281)
Put plainly: BSK_MyoF_CollagenIII: BioMAP Diversity Plus: MyoF Assay for Collagen III Biomarker Activity (AID 2284239). To be noted: primary human lung fibroblasts. A digest of the protocol:
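Collagen III biomarker quantified by ELISA in human lung fibroblast cultures 24 h after dosing. Activity fitted in the positive direction against DMSO as baseline.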

The nature of assay [9]: CCTE_Mundy_HCI_Cortical_Synap_Neur_Matur_NeuronCount: CCTE's Synaptogenesis and Neurite Maturation Assay in rat cortical cells for Neuron Count, Mundy Lab (AID 2284242; active = hit-call score of the fitted dose curve at least 0.9, where 1 is the maximum;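 also: hits reduce neuron count versus DMSO baseline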). A digest of the protocol:
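Neuron number was scored by automated high-content imaging of Hoechst- and MAP2-labelled rat primary cortical cells. Glial growth was arrested with AraC at DIV 5, compounds were applied from DIV 7, and cultures ended at DIV 12.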

Read-out in assay [10]: Interleukin 17F (IL17F), IL17F (gene 112744)
Description: BSK_BT_xIL17F: BioMAP Diversity Plus: BT Assay for Interleukin 17F (IL17F) Biomarker Activity (AID 2284243). The note with it: primary human B cells with PBMC. A digest of the protocol:
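Human B cells co-cultured with PBMC; secreted IL-17F quantified by LumineX xMAP 24 hours after chemical dosing. Activity fitted in the positive direction against DMSO negative control as baseline.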

For the molecule `CN(C)CCOC(C)(c1ccccc1)c1ccccn1` (stereo not drawn), the result in assay [1], in assay [2] and in assay [3] was inactive.
Consider `COCCOCCOCCO`, for which the molecule was called inactive in assay [1], in assay [2], in assay [3] and in [4].
With `Oc1c(Cl)cc(Cl)c(Cl)c1Cc1c(O)c(Cl)cc(Cl)c1Cl`, the AC50 in assay [5] is 14.9 µM (active); in [1], 50 µM (active); in assay [2] it was 10.4 µM (active); in assay [7] it was 0.215 µM (active); in assay [8], 6.62 µM (active); in assay [3] it was 27 µM (active). For the same molecule, the AC50 in assay [4] was 21.2 µM (active); in assay [9] it was 5 µM (active); in assay [10] it was 9.92 µM (active). For the same molecule, the outcome in [6] was inactive.
As to `CC(C)(N=C=O)c1cccc(C(C)(C)N=C=O)c1`, the result in assay [7], in [8] and in assay [10] was inactive.
For `COc1ccc(CCN2CCC(Nc3nc4ccccc4n3Cc3ccc(F)cc3)CC2)cc1`, the values for the AC50 in [7], in assay [8] and in [10] were 8.62 µM (active), 6.52 µM (active) and 6.67 µM (active), respectively.
As to `c1ccc2cc(Nc3ccc(Nc4ccc5ccccc5c4)cc3)ccc2c1`, the result in [7] and in assay [10] was inactive. The AC50 in assay [8] was 4.82 µM (active).
Regarding `CSCCC=O`, the outcome in [7], in assay [8] and in [10] was inactive.
For the molecule `CC(C)NCC(O)COc1ccc(CC(N)=O)cc1` (stereo not drawn), in assay [6], the result was inactive.
Take `CS(=O)(=O)c1ccc(C2=C(c3ccccc3)C(=O)OC2)cc1`: the outcome in assay [7], in assay [8] and in assay [10] was inactive.
On to `CCCCN(CCCC)C(=O)N(CCCC)CCCC`, for which the half-maximal activity concentration (AC50) in assay [7] was 9.53 µM (active); in assay [8] it was 8.12 µM (active); in assay [10] it was 29 µM (active).
For the molecule `CCCCCC(C=O)=Cc1ccccc1`, the result in [7], in [8] and in assay [10] was inactive.
Take `CCC(C)c1cc([N+](=O)[O-])cc([N+](=O)[O-])c1OC(=O)OC(C)C` (stereo not drawn): the AC50 in assay [7] is 2.66 µM (active); in assay [8], 11.5 µM (active); in assay [10], 33.7 µM (active).
As for `c1ccc(Oc2ccccc2)cc1`, the outcome in [7], in assay [8] and in assay [10] was inactive.
With `Clc1cc(Cl)c(-c2c(Cl)c(Cl)cc(Cl)c2Cl)cc1Cl`, the results for the AC50 in [7] and in [8] were 2.99 µM (active) and 12.4 µM (active), respectively. Besides, the outcome in [10] was inactive.
On to `COc1cc(Cl)c(OC)cc1N`, for which the result in [7], in [8] and in assay [10] was inactive.
As for `COCCc1ccc(OCC(O)CNC(C)C)cc1` (stereo not drawn), the outcome in assay [1], in assay [2] and in assay [3] was inactive. In addition, the half-maximal activity concentration (AC50) in [4] is 2.98 µM (active).
`O=C1OC2(c3ccccc31)c1ccc(O)c(Br)c1Oc1c2ccc(O)c1Br`: the outcome in [7] and in assay [10] was inactive. Further, in assay [8], the AC50 was 20 µM (active).
Consider `IC(I)I`, for which the result in assay [7], in [8] and in assay [10] was inactive.
With `CC=Cc1ccc(OCC)c(O)c1`, the result in [7], in assay [8] and in [10] was inactive.
`CC(=O)Nc1ccc(C(=O)CCl)cc1`: the AC50 in assay [7] was 29.5 µM (active); in assay [8] it was 20 µM (active); in assay [10], 3.15 µM (active).
Regarding `CC1(C)C2=CCCC(C)(C)[C@]23CC[C@H]1C3`, the results for the AC50 in [7] and in assay [8] were 30.4 µM (active) and 39 µM (active), respectively. Besides, the outcome in assay [10] was inactive.
As to `CN(C)C(=S)SC(=S)N(C)C`, in assay [7], the outcome was inactive. Also, the AC50 in assay [8] was 19.9 µM (active); in assay [10], 0.559 µM (active).
As for `CN(c1nccc(=O)[nH]1)C1CCN(c2nc3ccccc3n2Cc2ccc(F)cc2)CC1`, the result in assay [7], in assay [8] and in assay [10] was inactive.
On to `C1=CC2C3C=CC(C3)C2C1` (stereo not drawn), for which the result in assay [7], in assay [8] and in assay [10] was inactive.
As for `C=C(C)[C@H]1CC=C(C)C(=O)C1`, the outcome in assay [7], in [8] and in assay [10] was inactive.
For the molecule `CN(C)C(=O)Nc1ccc(Oc2ccc(Cl)cc2)cc1`, the result in assay [7], in assay [8] and in [10] was inactive.
In the case of `CCN(CC)C(=O)N(CC)CC`, the result in assay [7], in [8] and in [10] was inactive.
`COc1ccc(OC)c(N=Nc2c(O)ccc3ccccc23)c1`: the result in [7] was inactive. Besides, the AC50 in assay [8] was 10.4 µM (active); in assay [10], 5.41 µM (active).
Consider `CC(C)(C)CC(C)(C)c1ccc(OCCOCC[N+](C)(C)Cc2ccccc2)cc1`, for which the AC50 is 5 µM (active) in assay [7], 7.02 µM (active) in [8] and 8.64 µM (active) in assay [10].
For the molecule `Cc1cc(CCC(=O)OCCOCCOCCOC(=O)CCc2cc(C)c(O)c(C(C)(C)C)c2)cc(C(C)(C)C)c1O`, the result in assay [7], in assay [8] and in assay [10] was inactive.
On to `CC(C=O)Cc1ccc(C(C)(C)C)cc1` (stereo not drawn), for which the result in [7], in assay [8] and in assay [10] was inactive.
As to `CC(=O)C1(C)CC2=C(CCCC2(C)C)CC1C` (stereo not drawn), the AC50 in assay [7] was 24.7 µM (active); in assay [8], 26 µM (active); in [10], 30.5 µM (active).
For `O=C1OC[C@H](Cc2cccc(O)c2)[C@H]1Cc1cccc(O)c1`, the outcome in [7], in assay [8] and in assay [10] was inactive.
Take `C=C(C)C(=O)OCCOCCOCCOCCOC(=O)C(=C)C`: the outcome in assay [7], in [8] and in assay [10] was inactive.
Consider `C[C@@H]1CCN(C(=O)[C@H](CCCN=C(N)N)NS(=O)(=O)c2cccc3c2NC[C@H](C)C3)[C@@H](C(=O)O)C1`, for which the outcome in [7], in assay [8] and in assay [10] was inactive.
For the molecule `c1ccc(CCc2ccccc2)cc1`, the AC50 in assay [7] was 31.9 µM (active); in assay [8] it was 26.9 µM (active). Also, the result in [10] was inactive.
On to `C=C(C)C(=O)OCC(CC)(COC(=O)C(=C)C)COC(=O)C(=C)C`, for which the AC50 in assay [7] is 10.2 µM (active); in [8], 29.3 µM (active); in [10] it was 27.5 µM (active).
